High-throughput results deposited in PubChem by National Center for Advancing Translational Sciences (NCATS).
DT40 TDP1 no CPT: qHTS for Inhibitors of human tyrosyl-DNA phosphodiesterase 1 (TDP1): qHTS in cells in absence of CPT. 420,000 compounds, 15% hits. AID 686978, 2013. DT40 Tdp1-/- hTDP1 cells, no CPT, ATP luminescence, 48 h. Potency, µM (doses to about 46.2 µM), without a hit: at the top dose activity change, negative = growth inhibition, most hits filed as inhibitors; also: potency is read from the fitted curve at half-maximal effect; nearly all actives have a fitted effect of over 55% in size
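Growth of hTDP1-complemented DT40 Tdp1-knockout cells is measured by ATP luminescence after at least 48 hr compound exposure at 37 °C, with DMSO substituting for the 20 nM CPT used in the parallel screen.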
TDP1 cell CPT: DT40-hTDP1 cell growth loss with CPT; chicken DT40 Tdp1-/-;hTDP1 cells + 20 nM CPT, ATP luminescence, 48 h; Potency, µM (highest dose often 46.2 µM), without a hit: at the top dose activity change, negative = growth inhibition, most hits filed as inhibitors; 420,000 compounds, 12% hits; also: potency is read from the fitted curve at half-maximal effect; nearly all actives have a fitted effect of over 55% in size
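Chicken DT40 Tdp1-/- cells stably complemented with human TDP1 were seeded at 400 cells/well in medium containing 20 nM camptothecin, exposed to pin-transferred compounds, and grown at 37 °C for at least 48 hr. Viability was read as ATP luminescence.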
HT1080-NT tox: kills 2HG-producing HT-1080-NT fibrosarcoma cells; HT-1080-NT fibrosarcoma viability, CellTiter-Glo ATP luminescence, 48 h; Potency, µM (series often up to 46.1 µM), for inactives: at the top dose activity, negative = less viability, usual class: cytotoxic; 360,000 compounds, 1.6% hits;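 also: NT is the 2HG producing partner of a matched IDH1 knockdown line; potency is read from the fitted curve at half-maximal effect; 0% = DMSO-treated cells and -100% = media-only wells without cells; nearly all actives have a fitted effect of over 55% in size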
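HT-1080-NT; 750 cells/well; 5% FBS RPMI; 48 h compound, 37 degrees C; CellTiter-Glo luminescence; curve fitting and curve-class assignment.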
IL1B secr inh: inhibitors of inflammasome signaling (IL-1 beta secretion); 360,000 compounds, 4.7% hits; activity change, % at 57.5 µM; THP-1 LPS/ATP IL-1B secretion, AlphaLISA, 16 h; stronger effect = lower value; in the data active = activity change below about -50%; inconclusive = mostly about -30% to -49%
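THP-1 cells pretreated 1 hr with compounds (up to 57.5 uM final), then stimulated with LPS (250 ng/mL final) plus ATP (1.25 mM final); secreted IL-1B measured by AlphaLISA after 16 hr, decreased signal indicating inhibition.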
HT1080 IDH1KD tx: kills HT-1080 cells with IDH1 knockdown. HT-1080 IDH1 knockdown viability, ATP luminescence, 48 h. Potency, µM (doses to about 46.1 µM), without a hit: top-dose activity, negative = toxicity, usual class: cytotoxic. 360,000 compounds, 2% hits. AID 686971;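 also: potency is read from the fitted curve at half-maximal effect; 0% = DMSO wells and -100% = cell-free medium wells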
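CellTiter-Glo luminescence after 48 h compound exposure at 37 degrees C of IDH1-knockdown HT-1080 cells in 5% FBS RPMI. %Activity scaled between DMSO wells and cell-free media wells, with curves fitted and assigned curve classes.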
Numbers without * were called inactive; i = inactive; u = inconclusive; x = no result shown; [ ] = dose if it differs, or a comment. Most compounds without a hit are left out; they make up all but 19% or so of the library. Unless noted, calls follow the shape of the dose curve; as a rule, active = well fitted curve in the direction sought with a large enough effect; inconclusive = small, poorly fitted or top-dose-only effect, or another doubt; inactive = no such curve, though single readings can be large; an effect the other way counts as inactive or inconclusive. Unless noted, % is scaled to controls: 0 for no effect and ±100 for the full control effect.

SMILES | DT40 TDP1 no CPT | TDP1 cell CPT | HT1080-NT tox | IL1B secr inh | HT1080 IDH1KD tx
O=c1c2c3c(sc2nnn1Cc1ccc(Br)cc1)CCCC3 | u | -21% | x | x | x
Cc1ccccc1N=C1SCCN1C(=O)CN1C(=O)NC2(CCCC2)C1=O | u | -22% | -13% | 13 | -18%
CN1CCCN(C(=O)[C@@H]2C[C@@H](Sc3nc4ccccc4[nH]3)CN2Cc2ccc(OC(F)(F)F)cc2)CC1 | u | -16%[9.04 µM] | x | x | x
FC(F)(F)c1ccccc1-c1nccc(-n2ccnc2)n1 | -13% | u | x | x | x
CNC(=O)c1ccc(Nc2nnc(-c3ccc(C)c(S(=O)(=O)NCC4CCCO4)c3)c3ccccc23)cc1 (configuration not stated) | 13µM* | 26µM* | -21% | u | -13%
COCCCNC(=O)C[C@@H]1C[C@@]2(C(=O)OC)CCCCC=C2N(Cc2cccc3ccccc23)C1=O | u | u | 7% | 2 | 8%
CCn1cc(CNC(=O)c2cc(Cl)ccc2OC)c(C)n1 | u | 1% | 13% | -2 | 3%
Cc1c(C)n(C)c2ccc(C(=O)NCCc3ccc(Cl)cc3)cc12 | u | 18µM* | x | x | x
CSc1ccc(-c2ccc3c(c2)CC(CNC(=O)Cn2nc(C)nc2C)O3)cc1 (configuration not stated) | -21% | -24% | x | x | x
Cc1nc2ccc(NC(=O)COc3ccccc3[N+](=O)[O-])cc2s1 | u | -7% | -5% | -11 | -9%
O=C(/C=C/c1ccc2c(c1)OCO2)NCCSCc1cccc(Cl)c1 | -19% | -20% | -25% | -7 | u
O=C(CC(=O)NCc1ccccc1)NCc1ccccc1 | 0% | 1% | -16% | -8 | 11%
O=C(Cn1cnc([N+](=O)[O-])c1)NCCc1ccccc1 | -27% | u | -23% | -10 | -5%
C[C@H](O)[C@@H]1C(=O)N2CCc3c([nH]c4ccccc34)[C@@H]2C[C@@H]1N(C)C(=O)Nc1cc(Cl)cc(Cl)c1 | u | 29µM* | 16µM* | u | u
CCNc1nc(NC(C)(C)C)nc(Oc2ccc(=O)n(-c3ccccc3)n2)n1 | 21µM* | 16µM* | -13% | 17 | -5%
CC(=O)Nc1cc(-c2ccc(C(=O)N3CCOCC3)cc2)cn2c(-c3cccc(C(C)=O)c3)cnc12 | 15µM* | u | -23% | u | -16%
O=C(CCN1C(=O)/C(=C/c2ccc(F)cc2)SC1=S)N[C@@H](CO)Cc1ccccc1 | 21µM* | 16µM* | -1% | -52* | 2%
COc1ccc(C(=O)Oc2c(Sc3ccccc3)c(C)nn2-c2ccccc2)c(OC)c1 | u | 18µM* | x | x | x
Cc1c(C(=O)N(CCO)C(C)C)cnn1-c1ncc2c(n1)-c1ccccc1CCC2 | u | 4% | x | x | x
O=C(Nc1cccc(-c2cnc3ccccc3n2)c1)C1CC(=O)N(c2ccccc2)C1 (configuration not stated) | 23µM* | 21µM* | -2% | i | 0%
CCOc1cc(CNCCO)cc(Br)c1OCc1ccc(Cl)cc1Cl | 15µM* | 16µM* | u | -101* | 21µM*
Cc1c(C(=O)N(C)C)sc2c1c(=O)n(-c1ccc(F)cc1)c(=O)n2Cc1cc(=O)n2ccccc2n1 | -2% | 4% | x | x | x
CCOc1ccc(S(=O)(=O)NCCc2csc(-c3ccc(Cl)cc3)n2)cc1 | 5.8µM* | 6.5µM* | x | x | x
O=C1C=C(c2cccc(O)c2)CCC1 | -1% | 2% | 14% | -3 | 10%
Cc1ccc(/C=C2\SC(=O)N(CCC(=O)N3CCN(C)CC3)C2=O)cc1 | 23µM* | 18µM* | -13% | -14 | -10%
SMILES | DT40 TDP1 no CPT | TDP1 cell CPT | HT1080-NT tox | IL1B secr inh | HT1080 IDH1KD tx
CN(C(=O)COC(=O)c1cc(S(=O)(=O)N2CCOCC2)ccc1Cl)C1CCS(=O)(=O)C1 (configuration not stated) | -12% | 19% | -5% | 4 | -1%
O=C(C1=C[C@H](c2csc3ccccc23)C[C@H](OCCCCO)O1)N1CCN(Cc2ccccc2)CC1 | u | 26µM* | -10% | -6 | -1%
CC(=O)Nc1ccc(CN(C)c2c(C)nc3ccc(C(=O)N4CCN(c5ccccc5)CC4)cn23)cc1 | u | 23µM* | -3% | 31 | -5%
COc1ccc(Cl)cc1NC(=O)C1CCN(c2ncnc3c2nc2n3CCCCC2)CC1 | 9.2µM* | 16µM* | x | x | x
CCCNC(=O)C1(C)CCCN(C(=O)c2cccc(Cl)c2)C1 (configuration not stated) | -5% | 5% | 20% | -5 | 6%
Cc1[nH]c2ccccc2c1C(c1ccccn1)N1CCC(C(N)=O)CC1 (configuration not stated) | 18µM* | 21µM* | -4% | -17 | -17%
O=C(Cc1csc(NC(=O)Nc2cccc(Cl)c2)n1)NCc1ccccn1 | 2.6µM* | 2.1µM* | 0% | -6 | -11%
CC(OC(=O)c1c2c(nc3ccccc13)/C(=C\c1ccc3c(c1)OCO3)CCC2)C(=O)Nc1ccc(S(N)(=O)=O)cc1 (configuration not stated) | 18µM* | u | -9% | u | u
N#Cc1ccccc1CN1C(=O)NC(Cc2c[nH]c3ccccc23)C1=O (configuration not stated) | -9% | 8% | 2% | 0 | 12%
O=[N+]([O-])c1ccc(O)c(/C=N/NC2=NS(=O)(=O)c3ccccc32)c1 | 0.52µM* | 4.1µM* | -7% | -11 | 18%
COC(=O)c1ccccc1NC(=O)C1CCCN(S(=O)(=O)c2ccc(F)cc2)C1 (configuration not stated) | 10µM* | 15µM* | 15% | -1 | 11%
CCc1cccc(NC(=O)[C@@H]2CCCN2C2=NS(=O)(=O)c3ccccc32)c1 | 9% | 1% | 3% | 35 | 5%
O=C(NCc1ccc(F)cc1)C1CC(=O)N(C2CCCC2)C1 (configuration not stated) | -20% | -10% | 3% | 21 | 13%
CCOc1cccc(CNn2cnnc2)c1OCc1ccccc1Cl | -29% | -18% | 0% | -7 | 3%
Cn1ccc2c(-c3cccc(C=O)c3)cc3c(c21)C1CCC3C1 (configuration not stated) | u | 23µM* | u | -8 | u
COc1ccc(/C=N\NC(=O)c2ccccc2Br)cc1COc1ccc(F)cc1 | 18µM* | u | 0% | 10 | -1%
CCn1cc(C(=O)NCc2ccccc2Cl)c(=O)c2cc(S(=O)(=O)N3CCCCCC3)ccc21 | 21µM* | u | x | x | x
CC(=O)N(C1CC(C)C(C#N)(C#N)C1(C#N)C#N)N(C)C (configuration not stated) | 0.58µM* | 0.52µM* | -16% | -112* | u
COC(=O)c1cc(C(=O)NCc2ccc3c(c2)OCO3)cc([N+](=O)[O-])c1 | -26% | 21% | -3% | -55* | -6%
